Laboratory results reported in the supplement of paper PMC11732987, “Enantioselective OTUD7B fragment discovery through chemoproteomics screening and high-throughput optimisation” (Communications Chemistry, 2025).

Key:
Assay in all cases: log2 ratio of Biotin-Ahx-Ub-VS probe labelling (fragment/DMSO); higher = less target engagement (more negative = stronger competition), active = hit call of the paper (q ≤ 0.05, log2 ratio ≤ -1)
Conditions in all cases: compound concentration: 200 uM; treatment time: 3 h
USP34 = USP34 (UniProt Q70CQ2)
Sequence of USP34 (Q70CQ2 whole entry, the tested form may be a part): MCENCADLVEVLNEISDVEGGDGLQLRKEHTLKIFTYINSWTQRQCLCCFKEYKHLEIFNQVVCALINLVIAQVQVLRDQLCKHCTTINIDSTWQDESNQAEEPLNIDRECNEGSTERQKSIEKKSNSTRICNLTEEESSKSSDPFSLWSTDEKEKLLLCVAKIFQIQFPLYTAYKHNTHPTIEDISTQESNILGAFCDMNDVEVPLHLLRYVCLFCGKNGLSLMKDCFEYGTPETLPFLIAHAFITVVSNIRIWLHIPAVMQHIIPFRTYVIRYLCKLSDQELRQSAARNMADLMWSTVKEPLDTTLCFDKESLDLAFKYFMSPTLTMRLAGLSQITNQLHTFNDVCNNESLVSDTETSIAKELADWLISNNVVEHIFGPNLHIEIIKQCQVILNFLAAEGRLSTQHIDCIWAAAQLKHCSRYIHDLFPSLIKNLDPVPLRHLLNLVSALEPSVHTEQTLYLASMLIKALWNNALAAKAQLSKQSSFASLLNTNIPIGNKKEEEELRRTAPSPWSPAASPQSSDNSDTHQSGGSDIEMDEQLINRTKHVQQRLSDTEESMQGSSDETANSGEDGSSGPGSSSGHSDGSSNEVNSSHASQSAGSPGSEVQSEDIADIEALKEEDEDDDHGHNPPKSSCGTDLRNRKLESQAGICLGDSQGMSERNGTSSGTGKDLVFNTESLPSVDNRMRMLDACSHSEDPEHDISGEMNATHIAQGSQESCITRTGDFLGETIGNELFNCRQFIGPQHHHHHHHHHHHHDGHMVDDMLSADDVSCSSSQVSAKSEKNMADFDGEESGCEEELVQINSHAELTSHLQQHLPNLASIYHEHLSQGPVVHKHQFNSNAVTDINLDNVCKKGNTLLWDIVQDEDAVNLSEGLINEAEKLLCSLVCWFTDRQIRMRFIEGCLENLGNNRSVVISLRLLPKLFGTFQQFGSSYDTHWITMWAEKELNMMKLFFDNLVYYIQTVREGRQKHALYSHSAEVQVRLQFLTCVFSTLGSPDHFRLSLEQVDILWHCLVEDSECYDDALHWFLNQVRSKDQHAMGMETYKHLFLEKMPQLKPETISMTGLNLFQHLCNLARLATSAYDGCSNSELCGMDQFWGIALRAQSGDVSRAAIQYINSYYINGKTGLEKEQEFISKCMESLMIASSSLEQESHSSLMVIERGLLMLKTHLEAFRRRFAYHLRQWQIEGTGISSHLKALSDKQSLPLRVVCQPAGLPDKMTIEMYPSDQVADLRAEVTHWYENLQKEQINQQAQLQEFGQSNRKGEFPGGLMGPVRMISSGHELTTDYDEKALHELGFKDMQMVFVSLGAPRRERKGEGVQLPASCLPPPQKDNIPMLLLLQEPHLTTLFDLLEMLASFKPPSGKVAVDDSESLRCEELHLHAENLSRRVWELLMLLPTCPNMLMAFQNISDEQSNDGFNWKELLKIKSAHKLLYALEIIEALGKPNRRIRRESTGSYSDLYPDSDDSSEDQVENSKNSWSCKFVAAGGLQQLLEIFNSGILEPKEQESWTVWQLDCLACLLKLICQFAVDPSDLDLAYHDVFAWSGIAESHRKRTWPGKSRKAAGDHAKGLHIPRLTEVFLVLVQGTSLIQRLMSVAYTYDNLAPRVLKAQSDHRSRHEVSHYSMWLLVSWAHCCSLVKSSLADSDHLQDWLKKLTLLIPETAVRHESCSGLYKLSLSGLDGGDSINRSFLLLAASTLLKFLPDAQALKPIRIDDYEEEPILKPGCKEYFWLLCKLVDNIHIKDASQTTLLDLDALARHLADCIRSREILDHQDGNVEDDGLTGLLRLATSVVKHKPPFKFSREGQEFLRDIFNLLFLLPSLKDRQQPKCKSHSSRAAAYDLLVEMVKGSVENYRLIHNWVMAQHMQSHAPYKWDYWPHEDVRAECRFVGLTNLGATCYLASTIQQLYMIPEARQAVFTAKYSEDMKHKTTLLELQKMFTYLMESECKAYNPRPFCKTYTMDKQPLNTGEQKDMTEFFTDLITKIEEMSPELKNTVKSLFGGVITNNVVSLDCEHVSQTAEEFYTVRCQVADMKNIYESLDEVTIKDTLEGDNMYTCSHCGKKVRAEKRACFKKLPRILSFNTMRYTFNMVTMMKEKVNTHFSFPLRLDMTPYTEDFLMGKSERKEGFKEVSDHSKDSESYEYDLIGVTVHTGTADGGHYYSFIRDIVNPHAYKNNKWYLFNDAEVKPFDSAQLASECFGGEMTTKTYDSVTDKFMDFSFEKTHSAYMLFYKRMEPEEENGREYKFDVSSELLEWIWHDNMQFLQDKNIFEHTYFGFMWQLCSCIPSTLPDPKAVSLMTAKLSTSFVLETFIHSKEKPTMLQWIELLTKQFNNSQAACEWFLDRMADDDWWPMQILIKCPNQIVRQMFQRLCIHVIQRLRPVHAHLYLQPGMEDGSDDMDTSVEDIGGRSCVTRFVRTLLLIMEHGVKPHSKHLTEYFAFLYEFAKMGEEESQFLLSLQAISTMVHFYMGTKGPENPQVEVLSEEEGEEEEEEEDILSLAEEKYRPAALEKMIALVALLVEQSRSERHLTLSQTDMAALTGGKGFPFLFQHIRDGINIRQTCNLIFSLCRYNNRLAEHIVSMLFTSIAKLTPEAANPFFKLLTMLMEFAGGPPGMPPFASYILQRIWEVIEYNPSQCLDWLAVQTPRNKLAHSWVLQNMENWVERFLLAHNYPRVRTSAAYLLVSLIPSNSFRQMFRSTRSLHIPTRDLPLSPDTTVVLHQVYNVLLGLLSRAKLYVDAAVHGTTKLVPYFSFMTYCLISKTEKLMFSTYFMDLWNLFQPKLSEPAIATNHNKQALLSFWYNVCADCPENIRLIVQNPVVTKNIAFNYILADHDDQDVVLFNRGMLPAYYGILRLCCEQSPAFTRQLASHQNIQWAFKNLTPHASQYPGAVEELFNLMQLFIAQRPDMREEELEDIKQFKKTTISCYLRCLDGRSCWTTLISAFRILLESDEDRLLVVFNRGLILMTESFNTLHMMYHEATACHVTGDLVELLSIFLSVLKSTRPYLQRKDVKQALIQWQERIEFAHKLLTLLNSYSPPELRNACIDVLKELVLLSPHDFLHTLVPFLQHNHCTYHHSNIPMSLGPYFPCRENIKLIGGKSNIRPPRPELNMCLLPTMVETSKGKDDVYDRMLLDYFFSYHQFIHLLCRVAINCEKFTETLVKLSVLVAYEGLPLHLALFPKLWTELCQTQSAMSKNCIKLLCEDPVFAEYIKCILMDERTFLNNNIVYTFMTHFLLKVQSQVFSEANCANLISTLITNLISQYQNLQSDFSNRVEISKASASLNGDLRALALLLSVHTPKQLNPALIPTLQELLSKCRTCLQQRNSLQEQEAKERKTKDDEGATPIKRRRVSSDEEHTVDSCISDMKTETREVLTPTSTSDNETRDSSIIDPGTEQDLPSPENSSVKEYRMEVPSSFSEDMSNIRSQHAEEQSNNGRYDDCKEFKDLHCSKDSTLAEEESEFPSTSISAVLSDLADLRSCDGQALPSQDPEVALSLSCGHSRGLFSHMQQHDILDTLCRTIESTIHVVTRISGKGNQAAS
In short: (§1)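 Labelled DUBs from HEK293T lysate were NeutrAvidin-enriched, digested with LysC and trypsin, and run by diaPASEF LC-MS/MS. Before that, each 495 µg sample in Tris/CHAPS/IGEPAL buffer with protease inhibitors was treated in triplicate with fragment at 200 µM or vehicle for 3 h, then with Biotin-Ahx-Ub-VS at 0.5 µM final for 1 h. Values are average log2 ratios of fragment over vehicle by unpaired t-test, based on global-median-normalised Spectronaut label-free quantities from proteins with ≥2 unique peptides.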

USP36 = molecular target: T1, USP36 (UniProt Q9P275)
T1 sequence (whole entry): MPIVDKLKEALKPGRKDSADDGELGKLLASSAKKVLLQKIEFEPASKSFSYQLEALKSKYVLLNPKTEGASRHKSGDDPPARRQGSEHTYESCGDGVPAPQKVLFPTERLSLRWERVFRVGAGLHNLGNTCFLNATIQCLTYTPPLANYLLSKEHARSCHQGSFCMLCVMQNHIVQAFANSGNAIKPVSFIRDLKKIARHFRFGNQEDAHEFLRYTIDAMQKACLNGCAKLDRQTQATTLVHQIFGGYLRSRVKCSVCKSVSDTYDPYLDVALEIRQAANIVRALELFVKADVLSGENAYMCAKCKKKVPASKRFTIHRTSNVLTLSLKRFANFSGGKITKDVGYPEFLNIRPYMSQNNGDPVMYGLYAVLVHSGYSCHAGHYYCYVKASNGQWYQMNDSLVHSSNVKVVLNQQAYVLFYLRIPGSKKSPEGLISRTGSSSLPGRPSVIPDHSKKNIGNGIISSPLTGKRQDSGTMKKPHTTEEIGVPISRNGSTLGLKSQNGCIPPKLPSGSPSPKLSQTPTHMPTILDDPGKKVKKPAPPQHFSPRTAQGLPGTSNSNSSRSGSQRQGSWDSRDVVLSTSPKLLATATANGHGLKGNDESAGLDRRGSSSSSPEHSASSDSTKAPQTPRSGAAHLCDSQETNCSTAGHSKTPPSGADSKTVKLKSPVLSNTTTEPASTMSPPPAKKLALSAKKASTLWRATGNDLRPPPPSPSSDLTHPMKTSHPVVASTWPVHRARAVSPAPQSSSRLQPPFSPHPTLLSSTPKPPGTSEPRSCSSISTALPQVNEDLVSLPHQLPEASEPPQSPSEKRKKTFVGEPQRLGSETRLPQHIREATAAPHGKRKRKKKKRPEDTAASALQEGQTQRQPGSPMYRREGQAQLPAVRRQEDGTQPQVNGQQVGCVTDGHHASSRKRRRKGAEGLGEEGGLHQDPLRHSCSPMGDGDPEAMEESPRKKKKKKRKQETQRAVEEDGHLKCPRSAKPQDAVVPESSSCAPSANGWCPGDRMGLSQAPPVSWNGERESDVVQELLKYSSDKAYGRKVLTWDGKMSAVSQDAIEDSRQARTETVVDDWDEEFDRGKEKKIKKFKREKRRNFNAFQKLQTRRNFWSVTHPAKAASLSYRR
In short: as §1

USP38 = molecular target: T2, USP38 (UniProt Q8NB14)
T2 sequence (whole entry): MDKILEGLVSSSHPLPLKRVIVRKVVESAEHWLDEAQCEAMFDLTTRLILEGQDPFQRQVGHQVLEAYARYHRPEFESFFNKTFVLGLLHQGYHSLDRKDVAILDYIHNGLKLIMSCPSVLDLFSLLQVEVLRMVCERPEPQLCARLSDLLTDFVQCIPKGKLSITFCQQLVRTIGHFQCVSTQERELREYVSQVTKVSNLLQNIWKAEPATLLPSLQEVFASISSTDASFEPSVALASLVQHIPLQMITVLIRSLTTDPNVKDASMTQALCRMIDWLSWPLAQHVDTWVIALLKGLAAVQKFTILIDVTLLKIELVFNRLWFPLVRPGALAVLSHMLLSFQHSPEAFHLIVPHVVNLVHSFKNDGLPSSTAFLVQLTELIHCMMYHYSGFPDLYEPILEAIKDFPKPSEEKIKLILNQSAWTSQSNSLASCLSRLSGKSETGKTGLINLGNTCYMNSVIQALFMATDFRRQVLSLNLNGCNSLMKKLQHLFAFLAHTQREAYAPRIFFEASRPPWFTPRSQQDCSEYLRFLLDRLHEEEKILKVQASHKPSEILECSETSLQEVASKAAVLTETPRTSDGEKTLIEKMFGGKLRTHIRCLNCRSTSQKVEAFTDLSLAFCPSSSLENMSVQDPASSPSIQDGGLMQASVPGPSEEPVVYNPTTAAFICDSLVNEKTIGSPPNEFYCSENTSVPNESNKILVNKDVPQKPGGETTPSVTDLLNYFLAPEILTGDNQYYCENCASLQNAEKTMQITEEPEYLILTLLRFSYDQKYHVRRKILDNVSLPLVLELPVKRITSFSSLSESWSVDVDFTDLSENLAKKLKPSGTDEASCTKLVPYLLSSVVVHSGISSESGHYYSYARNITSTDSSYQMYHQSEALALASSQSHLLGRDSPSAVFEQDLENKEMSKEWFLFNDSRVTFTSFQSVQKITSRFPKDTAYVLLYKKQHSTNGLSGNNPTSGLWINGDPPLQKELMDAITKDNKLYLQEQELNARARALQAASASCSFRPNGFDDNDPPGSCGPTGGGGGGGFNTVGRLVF
In short: as §1

USP39 = molecular target: T3, USP39 (UniProt Q53GS9)
T3 sequence (whole entry): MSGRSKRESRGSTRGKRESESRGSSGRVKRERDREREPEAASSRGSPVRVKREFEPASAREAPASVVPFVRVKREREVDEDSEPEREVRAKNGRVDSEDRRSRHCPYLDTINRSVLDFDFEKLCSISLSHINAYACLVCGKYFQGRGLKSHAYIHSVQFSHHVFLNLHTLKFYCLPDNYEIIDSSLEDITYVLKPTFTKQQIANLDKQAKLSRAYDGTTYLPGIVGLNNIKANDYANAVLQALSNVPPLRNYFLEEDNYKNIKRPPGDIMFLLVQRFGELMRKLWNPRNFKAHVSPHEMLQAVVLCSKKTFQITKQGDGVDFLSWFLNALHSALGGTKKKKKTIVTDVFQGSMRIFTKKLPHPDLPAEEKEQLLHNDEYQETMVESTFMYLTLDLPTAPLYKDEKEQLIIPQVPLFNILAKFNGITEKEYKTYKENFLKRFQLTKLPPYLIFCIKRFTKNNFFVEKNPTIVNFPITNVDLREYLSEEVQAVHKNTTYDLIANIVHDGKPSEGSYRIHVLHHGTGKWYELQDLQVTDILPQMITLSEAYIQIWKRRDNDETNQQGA
In short: as §1

USP4 = molecular target: T4, USP4 (UniProt Q13107)
T4 sequence (whole entry): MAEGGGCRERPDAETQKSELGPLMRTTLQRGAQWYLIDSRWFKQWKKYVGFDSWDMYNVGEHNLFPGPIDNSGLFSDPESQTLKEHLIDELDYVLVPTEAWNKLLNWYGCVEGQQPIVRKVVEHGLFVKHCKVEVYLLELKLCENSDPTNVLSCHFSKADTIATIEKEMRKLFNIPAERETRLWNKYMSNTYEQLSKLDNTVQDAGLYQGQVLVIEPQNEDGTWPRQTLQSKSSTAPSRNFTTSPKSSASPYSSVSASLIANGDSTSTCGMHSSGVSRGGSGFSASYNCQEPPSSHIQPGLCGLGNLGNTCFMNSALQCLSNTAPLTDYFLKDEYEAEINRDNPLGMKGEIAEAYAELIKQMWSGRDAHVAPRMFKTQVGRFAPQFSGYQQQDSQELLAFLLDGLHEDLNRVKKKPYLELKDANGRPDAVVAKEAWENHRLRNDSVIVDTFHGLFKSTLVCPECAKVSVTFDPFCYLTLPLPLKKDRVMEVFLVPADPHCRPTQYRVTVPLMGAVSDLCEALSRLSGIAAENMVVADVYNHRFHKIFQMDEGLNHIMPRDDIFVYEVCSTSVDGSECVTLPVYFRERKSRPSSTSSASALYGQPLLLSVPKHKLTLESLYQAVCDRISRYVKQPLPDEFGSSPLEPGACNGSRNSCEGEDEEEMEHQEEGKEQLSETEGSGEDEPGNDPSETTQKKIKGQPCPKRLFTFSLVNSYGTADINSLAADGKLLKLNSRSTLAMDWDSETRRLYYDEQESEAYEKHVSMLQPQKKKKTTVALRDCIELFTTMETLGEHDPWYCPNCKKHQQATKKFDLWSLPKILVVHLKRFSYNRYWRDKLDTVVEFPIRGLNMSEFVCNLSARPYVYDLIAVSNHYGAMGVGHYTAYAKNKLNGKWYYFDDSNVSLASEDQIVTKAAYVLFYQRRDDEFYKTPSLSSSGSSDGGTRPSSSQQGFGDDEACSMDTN
In short: as §1

Measured: log2 ratio of Biotin-Ahx-Ub-VS probe labelling

CN(Cc1nc2ccccc2[nH]1)C(=O)CCl.Cl
inactive: USP34 -0.266 | USP36 0.0504 | USP38 0.056 | USP39 0.391 | USP4 -0.0216
